High-throughput results (PubChem)
The list is not random: actives were taken first. Their share in the collection is about 3.8%.
ATXN2 expr inh: ATXN2 expression inhibition | HEK-293 ATXN2-luciferase reporter, luminescence, 24 h | Potency, µM (top dose mostly 57 µM), without a hit: at the highest dose activity change, negative = inhibition, most hits filed as inhibitors | hit rate 0.72% among 360,000 | AID 1745845; also: % is scaled to controls: 0 for no effect and ±100 for the full control effect; nearly all actives have a fitted effect of over 55% in size
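qHTS (up to 57 uM final) was run with 24 h compound exposure of reporter cells at 37 °C. Each well was multiplexed: SteadyGlo luminescence measured ATXN2-luciferase expression after a fluorogenic Gly-Phe-AFC viability readout (25 uM final).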
S2 tox: reduces viability in counter-screen for ATXN expression inhibitors | S2 cells (HEK-293 line with an ATXN2-luciferase reporter) viability, CellTiter-Fluor protease fluorescence, 24 h | Potency, µM (doses to about 56.7 µM), most hits filed as cytotoxic | hit rate 0.49% among 400,000 | AID 651635; also: nearly all actives have a fitted effect of over 40% in size
A549 tox: counter-screen for Nrf2 inhibitors: cytotoxicity in A549 cells. Potency, µM (top dose mostly 46 µM), without a hit: top-dose activity change, negative = cytotoxicity, hits mostly inhibitors. A549 ARE-Fluc cells, CellTiter-Fluor viability, 18-24 h. hit rate 0.16% among 390,000; also: % is scaled to controls: 0 for no effect and ±100 for the full control effect
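Cytotoxicity counterscreen: CellTiter-Fluor fluorescence was measured in A549 ARE_Fluc cells after 18-24 h of compound exposure in a concentration series. The subsequent BugLite luminescent read reports ARE-luciferase activity.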
TGFb SMAD3 inh: inhibitors of TGF-b signaling. HepG2 CAGA-GFP TGF-b/SMAD3 reporter, GFP fluorescence, 18 h; TGF-beta stimulated, 500 pg/mL final. Potency, µM (top dose mostly 46.1 µM), for inactives: at the top dose activity, negative = inhibition, usual class: inhibitors. hit rate 1.2% among 410,000. AID 588855; also: % is scaled to controls: 0 for no effect and ±100 for the full control effect; nearly all actives have a fitted effect of over 65% in size
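First, reporter cells (HEPG2 CAGA-GFP) rested 2 h at 37 degrees C. Next, compounds were pinned in and TGF-beta added to 500 pg/mL final. After 18 h, GFP was imaged per cell and summed per well.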
HepG2 tox-1: counter-screen for TGF-b inhibitors: cytotoxicity in HepG2 cells. HepG2 CAGA-GFP viability, ATP luminescence, 18 h. Potency, µM (series often up to 46.1 µM), without a hit: at the highest dose activity change, negative = cytotoxicity, hits mostly cytotoxic. hit rate 0.76% among 410,000. AID 588856
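CellTiter-Glo luminescence gave cytotoxicity after 18 hours at 37 degrees C. The cells were HepG2 CAGA-GFP in 1% FBS DMEM, stimulated with 500 pg/mL TGF-beta after compound addition. %Activity was normalised to no-cell wells (complete cell-killing) and DMSO (no toxicity), and curves were fitted and classified.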
Nrf2 block: Nrf2 pathway inhibition; A549 ARE-Fluc reporter, luciferase luminescence, 18-24 h; Potency, µM (doses to about 46 µM), inactives show top-dose activity change, negative = inhibition, most hits filed as inhibitors; hit rate 2.1% among 360,000; AID 504444; also: % is scaled to controls: 0 for no effect and ±100 for the full control effect; nearly all actives have a fitted effect of over 60% in size
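Quantitative HTS in A549 cells stably bearing an antioxidant response element-firefly luciferase construct. Inhibition of Nrf2-driven transcription was scored by luminescence after 18-24 h of compound exposure at 37 °C.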
TGFb CAGA inh: confirmation of TGF-b signaling inhibitors in HepG2 reporter cells. shares compounds with TGFb SMAD3 inh. Potency, µM (series often up to 46.1 µM), for the others: at the highest dose activity, negative = inhibition, usual class: inhibitors. hit rate 63% among 1,600. AID 720534. HepG2 CAGA-GFP TGF-b reporter, GFP fluorescence, 18 h; cells stimulated with TGF-beta, 500 pg/mL; also: % is scaled to controls: 0 for no effect and ±100 for the full control effect; nearly all actives have a fitted effect of over 65% in size
HepG2 tox-2: HepG2 cytotoxicity, TGF-b inhibitor counterscreen; shares compounds with TGFb SMAD3 inh; HepG2 CAGA-GFP viability, ATP luminescence, 18 h; cells stimulated with TGF-beta, 500 pg/mL; Potency, µM (titrated, usually from 46.1 µM), inactives show top-dose activity, negative = cytotoxicity, usual class: inhibitors; hit rate 27% among 1,600; also: % is scaled to controls: 0 for no effect and ±100 for the full control effect; nearly all actives have a fitted effect of over 70% in size
TGFb CCL64 inh: orthogonal confirmation of TGF-b inhibitors in CCL64 cells; shares compounds with TGFb SMAD3 inh; CCL64 CAGA-GFP reporter, TGF-b stimulated, GFP fluorescence, 18 h; Potency, µM (series often up to 46.1 µM), for inactives: top-dose activity, negative = inhibition, actives largely listed as inhibitors; hit rate 41% among 1,600; AID 720536; also: nearly all actives have a fitted effect of over 65% in size
COP TGFb inh: TGF-b inhibition validated with COP promoter. hit rate 3% among 1,600. AID 720537. Potency, µM (titrated, usually from 46.1 µM), for the others: at the top dose activity, negative = inhibition, usual class: inhibitors. HepG2 COP-GFP TGF-b reporter, GFP fluorescence, 18 h; cells stimulated by added recombinant TGF-beta. shares compounds with TGFb SMAD3 inh; also: nearly all actives have a fitted effect of over 70% in size
The depositor's hits bear a star; i = inactive; u = inconclusive; x = no result given; ! = not confirmed by another sample. Calls follow the shape of the dose curve; as a rule, active = well fitted curve in the direction sought with a large enough effect; inconclusive = small, poorly fitted or top-dose-only effect, or another doubt; inactive = no such curve, though single readings can be large; an effect the other way counts as inactive or inconclusive. Potency is read from the fitted curve at half-maximal effect.

SMILES	ATXN2 expr inh	S2 tox	A549 tox	TGFb SMAD3 inh	HepG2 tox-1	Nrf2 block	TGFb CAGA inh	HepG2 tox-2	TGFb CCL64 inh	COP TGFb inh
O=C(CCN1CCN(c2ccccc2)CC1)N/N=C/c1ccccc1OC(F)F	u	i	19.0%	u	-30.7%	-11.7%	x	x	x	x
Cc1ccccc1NC(=O)c1ccc(Nc2c([N+](=O)[O-])cc([N+](=O)[O-])c3ccccc23)cc1	-28.1%	i	-9.4%	u	-19.7%	u	u	-18.5%	2.3%	-0.8%
CC(C)C[C@H]1CNC(=S)N1CC1CCCN1C[C@H](Cc1ccccc1)N1C[C@H](Cc2ccc(O)cc2)N(CC2CCCCCC2)C1=S (stereo not given in full)	-30.6%	i	-18.1%	6.31µM*	-26.3%	u	14.6µM*	u	5.8µM*	30.8%
CCC(=O)N(C1=C(NC(C)C)C(=O)c2ccccc2C1=O)C(C)C	-22.1%	i	-7.3%	u	-35.5%	-1.6%	x	x	x	x
CNc1c2cccc(C)c2nc2c(C(=O)NCCN(C)C)cccc12	u	x	4.61µM*	1.12µM*	-7.2%	1.46µM*	0.581µM*	0.517µM*	1.3µM*	69.4%
CC(C)(C)CN1CCN(Cc2nc(-c3ccc(F)cc3)cs2)CC1CCO (stereo not given)	-20.3%	i	-10.3%	u	1.3%	20.6µM*	u	u	-10.2%	-6.0%
COC(=O)[C@@]1(Cc2ccccc2)[C@H]2C(=O)N(Cc3ccccc3)C(=O)[C@H]2[C@H]2CN=C(SCC3CC3)N21	-17.4%	u	-6.1%	11.2µM*	-14.6%	2.1%	u	u	u	37.0%
O=C1C(=O)N(CCCO)C(c2ccc(Br)cc2)/C1=C(\O)c1ccc(Br)cc1 (stereo not given)	x	i	-7.6%	-15.0%	-9.3%	1.2%	x	x	x	x
COc1ccc(/C=C2\COc3ccccc3C2=O)cc1OC	3.8%	i	-3.6%	15.8µM*	1.2%	u	u	u	18.4µM*	6.3%
NC(Cc1ccc(C(F)(F)F)cc1)c1csc(Nc2ccc(C(=O)NCCCO)cn2)n1 (stereo not given)	u	u	x	u	-90.9%	x	x	x	x	x
COCCn1c(C)cc(C(=O)Cn2nc(C(=O)O)c3ccccc3c2=O)c1C	x	i	2.5%	23.6%	36.3%	u	x	x	x	x
O=C1C=C(N2CCN(c3ccccn3)CC2)C(=O)c2c(O)ccc(O)c21	u	u	u	7.08µM*	-92.1%	u	4.61µM*	9.2µM*	u	-9.5%
CCC1CSC(Nc2ccc(C(=O)/C=C/c3ccc(OC)c(OC)c3)cc2)=N1 (stereo not given)	u	x	-25.8%	u	-13.1%	u	x	x	x	x
Cc1cccc(N2CCN(CC(=O)NCC3CCCCC3)CC2)c1C	-20.1%	i	7.6%	10µM*	-38.5%	-22.2%	-24.3%	-5.6%	u	12.4%
CCCNC(=O)C1(C)CCCN(Cc2cc(-c3ccccc3)n(C)n2)C1 (stereo not given)	-14.7%	i	x	8.1%	-16.4%	x	x	x	x	x
CCOC(=O)c1ccc(NC(=O)c2nc(S(=O)(=O)Cc3ccccc3)ncc2Cl)cc1	u	20µM*	u	3.55µM*	6.31µM*!	u	4.61µM*	6.51µM*	2.31µM*	13µM*
Cn1ccc2c(/C=C/c3ccc(F)cc3)cc3c(c21)C1CCC3O1 (stereo not given)	-28.2%	i	x	u	-28.0%	x	x	x	x	x
CCOC(=O)c1cccc(NC(=O)c2cccnc2)c1	3.4%	i	3.6%	25.5%	-0.7%	x	x	x	x	x
CC(C)C[C@H]1CNC(=S)N1C[C@H]1CCCN1C[C@H](Cc1ccc(O)cc1)N1C[C@H](Cc2ccccc2)N(CC2CCCCCC2)C1=S	0.0%	u	x	u	-19.5%	x	u	-4.2%	u	2.6%
CN(CC(=O)N1CCN(Cc2ccccc2)CC1)C(=O)Cc1cccc2ccccc12	-14.8%	u	-5.4%	14.1µM*	-8.0%	-13.2%	u	-16.2%	2.1%	-3.0%
CC(=O)N1CCN(c2ccc(NC(=O)c3ccc4c(c3)OCCO4)cc2Cl)CC1	19.0%	i	-11.6%	1.6%	-11.5%	u	x	x	x	x
CN(N=O)c1ccc2c(c1)Cc1ccccc1-2	x	x	x	-22.4%	-62.3%	x	x	x	x	x
CC(=O)OC(C)(C)/C=C/C(=O)[C@](C)(O)C1[C@H](O)C[C@@]2(C)C3CC=C4C(C=C(O[C@@H]5O[C@H](CO)[C@@H](O)[C@H](O)[C@H]5O)C(=O)C4(C)C)[C@]3(C)C(=O)C[C@]12C (stereo not given in full)	0.0%	u	-15.9%	5.01µM*	-31.2%	-15.5%	5.17µM*	u	3.26µM*	2.6%
CN(C)c1nc(N(C)C)c2cnn(C)c2n1	5.3%	i	4.4%	14.5%	3.3%	15.1%	x	x	x	x
CC(Nc1nc(-c2ccc(Cl)cc2)cs1)c1nc2cc(Cl)c(N3CCCCC3)cc2n1CCOCCO (stereo not given)	u	u	-1.6%	20µM*	-30.0%	u	u	u	18.4µM*	70.7%
Fc1ccc(-c2csc3ncnc(N4CCc5ccccc5C4)c23)cc1	-14.6%	u	8.5%	17.8µM*	-29.9%	-10.2%	16.4µM*	u	u	20.1%
COc1ccc(OC)c(C2SCCN2S(=O)(=O)c2cccc(C(F)(F)F)c2)c1 (stereo not given)	-5.1%	i	-7.1%	u	-19.6%	20.6µM*	u	-21.4%	-15.4%	-4.5%
CN(Cc1cccs1)c1nc(-c2cccnc2)nc2ccccc12	-24.3%	x	-18.1%	14.1µM*	-8.3%	u	25.9µM*	u	18.4µM*	39.6%
O=S(=O)(Cc1ccccc1)NCCc1cccc(Cl)c1	-0.6%	i	-1.3%	1.3%	-9.3%	8.9%	x	x	x	x
